# Results published in publication PMC8222333, “AsCas12a ultra nuclease facilitates the rapid generation of therapeutic cell medicines”.
# Changes are numbered by the printed parent chain.
# B1: TCGA (dsDNA)
# DNA 1: GCTATCTAGTGCTCAGTACGCACTGTCGAAGGAAACTTCTGGCAGGACCAGGTCATGAGATCGGAAGAGCACACGTCTGAACTCCAGTCA
# DNA 2: TGACTGGAGTTCAGACGTGTGCTCTTCCGATCTCATGACCTGGTCCTGCCAGAAGTTTCCTTCGACAGTGCGTACTGAGCACTAGATAGC
# RNA: AAUUUCUACUCUUGUAGAUAGGAAACUUCUGGCAGGACC
# B2: TGGA (dsDNA)
# DNA 1: B1 DNA 1 with C27G
# DNA 2: B1 DNA 2 with G64C
# RNA: B1 RNA
# B3: TGAA (dsDNA)
# DNA 1: B1 DNA 1 with C27G, G28A
# DNA 2: B1 DNA 2 with C63T, G64C
# RNA: B1 RNA
# B4: TCGT (dsDNA)
# DNA 1: B1 DNA 1 with A29T
# DNA 2: B1 DNA 2 with T62A
# RNA: B1 RNA
# B5: TGTG (dsDNA)
# DNA 1: B1 DNA 1 with C27G, G28T, A29G
# DNA 2: B1 DNA 2 with T62C, C63A, G64C
# RNA: B1 RNA
# B6: TCGC (dsDNA)
# DNA 1: B1 DNA 1 with A29C
# DNA 2: B1 DNA 2 with T62G
# RNA: B1 RNA
# B7: TGGT (dsDNA)
# DNA 1: B1 DNA 1 with C27G, A29T
# DNA 2: B1 DNA 2 with T62A, G64C
# RNA: B1 RNA
# B8: TCTT (dsDNA)
# DNA 1: B1 DNA 1 with G28T, A29T
# DNA 2: B1 DNA 2 with T62A, C63A
# RNA: B1 RNA
# Tests used:
# Test in all cases: Spec-seq (native PAGE EMSA with sequencing of bound and unbound); 25 mM Tris-HCl pH 7.4, 150 mM KCl, 5 mM MgCl2, 10% glycerol, 1 mM DTT, 40 ng/uL salmon sperm DNA; 400 nM Cas12a, 480 nM crRNA, 50 nM library, 37 C 1 h; native PAGE at room temperature; high values mean tight binding
# Settings in all cases: protein: recombinant
# dAsCas12a Ultra = dAsCas12a Ultra (Acidaminococcus sp., UniProt U2UMQ6 1-1307, M537R;F870L;D908A;E993A;D1235A)
# dAsCas12a E174R = dAsCas12a E174R (Acidaminococcus sp., UniProt U2UMQ6 1-1307, E174R;D908A;E993A;D1235A);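 further: relative affinity from the bound to unbound sequence frequency ratio in Spec-seq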
# dAsCas12a S542R = dAsCas12a S542R (Acidaminococcus sp., UniProt U2UMQ6 1-1307, S542R;D908A;E993A;D1235A);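 further: relative affinity from the bound to unbound sequence frequency ratio in Spec-seq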
# d-enCas12a = d-enCas12a (Acidaminococcus sp., UniProt U2UMQ6 1-1307, E174R;S542R;K548R;D908A;E993A;D1235A)
# d-enCas12a-Ultra = d-enCas12a-Ultra (Acidaminococcus sp., UniProt U2UMQ6 1-1307, E174R;S542R;K548R;M537R;F870L;D908A;E993A;D1235A);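 further: relative affinity from the bound to unbound sequence frequency ratio in Spec-seq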
# dAsCas12a K548R = dAsCas12a K548R (Acidaminococcus sp., UniProt U2UMQ6 1-1307, K548R;D908A;E993A;D1235A)
Binder,binding signal (dAsCas12a Ultra),binding signal (dAsCas12a E174R),binding signal (dAsCas12a S542R),binding signal (d-enCas12a),binding signal (d-enCas12a-Ultra),binding signal (dAsCas12a K548R)
B1,-8.77 lnKA,-8.54 lnKA,-7.61 lnKA,-5.86 lnKA,-3.33 lnKA,–
B2,-8 lnKA,–,-7.85 lnKA,-5.44 lnKA,-3.27 lnKA,–
B3,-8.9 lnKA,–,-8.33 lnKA,-5.68 lnKA,-3.27 lnKA,–
B4,-8.83 lnKA,-8.58 lnKA,-8.35 lnKA,-5.85 lnKA,-3.4 lnKA,–
B5,-7.7 lnKA,-8.19 lnKA,-7.46 lnKA,-2.08 lnKA,-0.568 lnKA,-8.2 lnKA
B6,-7.42 lnKA,-7.83 lnKA,-7.58 lnKA,-5.36 lnKA,-2.95 lnKA,–
B7,-8.76 lnKA,–,-8.26 lnKA,-5.72 lnKA,-3.36 lnKA,–
B8,-6.94 lnKA,-6.26 lnKA,-7.22 lnKA,-5.44 lnKA,-2.4 lnKA,–
